Reference: PubChem BioAssay (Tox21)
Results filed as inconclusive are left out. Active and inactive are the calls of the source. Unless noted, the call rests on the fitted dose curve; in most records, active means well fitted curve in the direction sought with a large enough effect in the repeat runs; inconclusive means weak or mixed curves; inactive means no such curve, though single readings can be large; an effect the other way counts as inactive or inconclusive.

Key:
[1] = qHTS assay to test for compound auto fluorescence at 535 nm (green) in HEK293 cells (AID 720680)
[2] = qHTS assay to test for compound auto fluorescence at 460 nm (blue) in HEK293 cell free culture (AID 720681)
Procedure, shortened: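 Compounds were added to cell-free DMEM with 10% FBS and fluorescence read directly. The blue channel used 405 nm excitation and 460 nm emission, with triamterene as the reference fluorophore.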

[3] = qHTS assay to test for compound auto fluorescence at 535 nm (green) in HEK293 cell free culture (AID 720682)
Procedure, shortened: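 DMEM + 10% FBS, cell-free; cpd or DMSO pinned in; Ex485/Em535 read; output as fluorescein-equivalent signal.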

[4] = qHTS assay to test for compound auto fluorescence at 590 nm (red) in HEK293 cell free culture (AID 720683)
Procedure, shortened: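 Cell-free wells of DMEM with 10% FBS received compound, and intrinsic fluorescence was read at excitation/emission 540/590 nm. Values expressed as equivalence to Rose Bengal sodium.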

[5] = qHTS assay to test for compound auto fluorescence at 590 nm (red) in HepG2 cell free culture (AID 720684)
Procedure, shortened: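 Compounds are added to culture medium (MEM, 10% FBS) lacking cells, then fluorescence is read at excitation 540 nm, emission 590 nm, with Rose Bengal sodium as the equivalency standard.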

[6] = qHTS assay to test for compound auto fluorescence at 460 nm (blue) in HepG2 cell free culture (AID 720685)
Procedure, shortened: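 Compound (23 nL) or DMSO pinned into cell-free MEM with 10% FBS; blue fluorescence read at 405/460 nm excitation/emission, expressed as auto-fluorescence equivalency to triamterene.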

[7] = qHTS assay to test for compound auto fluorescence at 535 nm (green) in HepG2 cell free culture (AID 720686)
[8] = qHTS assay to test for compound auto fluorescence at 460 nm (blue) in HepG2 cells (AID 720687)
Procedure, shortened: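 HepG2 cells in MEM with 10% FBS, attached overnight at 37 C, were exposed to compound or DMSO for 1 hr at 37 C, 5% CO2. Blue fluorescence was read at 405/460 nm, with triamterene as reference fluorophore.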

[9] = molecular target: Glucocorticoid receptor (Homo sapiens) (UniProt P04150); test: qHTS assay to identify small molecule antagonists of the glucocorticoid receptor (GR) signaling pathway (AID 720692; active means well fitted inhibition curve with a large enough effect in the signal ratio in the repeat runs, not every such curve was filed as active; the % refers to the signal ratio)
Sequence of Glucocorticoid receptor (Homo sapiens) (P04150 whole entry, looked up): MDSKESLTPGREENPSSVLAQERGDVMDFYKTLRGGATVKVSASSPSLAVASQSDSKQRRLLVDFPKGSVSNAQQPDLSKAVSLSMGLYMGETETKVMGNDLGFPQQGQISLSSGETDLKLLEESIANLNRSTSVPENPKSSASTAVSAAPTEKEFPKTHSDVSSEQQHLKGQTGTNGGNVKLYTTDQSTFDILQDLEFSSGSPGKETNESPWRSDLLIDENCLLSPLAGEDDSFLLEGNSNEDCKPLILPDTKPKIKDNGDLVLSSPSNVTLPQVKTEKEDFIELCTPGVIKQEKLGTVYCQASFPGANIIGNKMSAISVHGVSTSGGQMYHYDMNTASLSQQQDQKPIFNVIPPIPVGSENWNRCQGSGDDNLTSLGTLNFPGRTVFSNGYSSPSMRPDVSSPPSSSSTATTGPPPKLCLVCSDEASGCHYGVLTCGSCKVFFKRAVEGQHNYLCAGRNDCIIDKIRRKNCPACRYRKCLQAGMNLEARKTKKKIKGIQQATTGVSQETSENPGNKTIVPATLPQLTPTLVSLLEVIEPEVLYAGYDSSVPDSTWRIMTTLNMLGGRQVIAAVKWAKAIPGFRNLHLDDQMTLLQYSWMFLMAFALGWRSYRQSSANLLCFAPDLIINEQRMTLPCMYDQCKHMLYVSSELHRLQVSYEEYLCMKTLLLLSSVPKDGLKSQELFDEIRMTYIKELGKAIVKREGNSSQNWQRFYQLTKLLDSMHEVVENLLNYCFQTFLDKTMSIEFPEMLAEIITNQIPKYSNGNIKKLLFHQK
Procedure, shortened: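 Dexamethasone (5 nM final) stimulated a stably integrated GRE-beta-lactamase reporter in HeLa cells during 18 h co-incubation with compounds; signal was quantified as fluorescence intensity of B/G FRET substrate after 2 h.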

[10] = qHTS assay to identify small molecule antagonists of the glucocorticoid receptor (GR) signaling pathway - cell viability counter screen (AID 720693); further: nearly all actives have a fitted effect of over 55% in size
[11] = qHTS assay for identifying genotoxic compounds that show differential cytotoxicity against isogenic chicken DT40 cell lines with known DNA damage response pathways - wild type cell line (AID 743012); further: nearly all actives have a fitted effect of over 60% in size; further: potency means the concentration at half of the fitted maximal effect
Procedure, shortened: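 Using parental DT40 (300 cells/well), compounds delivered in DMSO incubate 40 h at 37 C/5% CO2. CellTiter-Glo reagent then stands 30 min at room temperature, and luminescence gives cell viability.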

[12] = qHTS assay for identifying genotoxic compounds that show differential cytotoxicity against isogenic chicken DT40 cell lines with known DNA damage response pathways - Rev3 mutant cell line (AID 743014); further: nearly all actives have a fitted effect of over 55% in size; further: potency means the concentration at half of the fitted maximal effect
[13] = qHTS assay for identifying genotoxic compounds that show differential cytotoxicity against isogenic chicken DT40 cell lines with known DNA damage response pathways - Rad54/Ku70 mutant cell line (AID 743015); further: nearly all actives have a fitted effect of over 60% in size; further: potency means the concentration at half of the fitted maximal effect
[14] = qHTS assay to identify small molecule antagonists of the androgen receptor (AR) signaling pathway - cell viability counter screen (AID 743033; further: nearly all actives have a fitted effect of over 45% in size)
[15] = qHTS assay to identify small molecule antagonists of the androgen receptor (AR) signaling pathway using the MDA cell line - cell viability counter screen (AID 743041; further: nearly all actives have a fitted effect of over 45% in size)
Procedure, shortened: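 Same-well cytotoxicity was assessed by CellTiter-Fluor in MDA-kb2 AR-luc cells after 16 h of compound treatment under R1881 agonism.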

[16] = molecular target: Androgen receptor (Homo sapiens) (UniProt P10275); test: qHTS assay to identify small molecule agonists of the androgen receptor (AR) signaling pathway using the MDA cell line (AID 743040; further: nearly all actives have a fitted effect of over 20% in size)
Sequence of Androgen receptor (Homo sapiens) (P10275 whole entry, looked up): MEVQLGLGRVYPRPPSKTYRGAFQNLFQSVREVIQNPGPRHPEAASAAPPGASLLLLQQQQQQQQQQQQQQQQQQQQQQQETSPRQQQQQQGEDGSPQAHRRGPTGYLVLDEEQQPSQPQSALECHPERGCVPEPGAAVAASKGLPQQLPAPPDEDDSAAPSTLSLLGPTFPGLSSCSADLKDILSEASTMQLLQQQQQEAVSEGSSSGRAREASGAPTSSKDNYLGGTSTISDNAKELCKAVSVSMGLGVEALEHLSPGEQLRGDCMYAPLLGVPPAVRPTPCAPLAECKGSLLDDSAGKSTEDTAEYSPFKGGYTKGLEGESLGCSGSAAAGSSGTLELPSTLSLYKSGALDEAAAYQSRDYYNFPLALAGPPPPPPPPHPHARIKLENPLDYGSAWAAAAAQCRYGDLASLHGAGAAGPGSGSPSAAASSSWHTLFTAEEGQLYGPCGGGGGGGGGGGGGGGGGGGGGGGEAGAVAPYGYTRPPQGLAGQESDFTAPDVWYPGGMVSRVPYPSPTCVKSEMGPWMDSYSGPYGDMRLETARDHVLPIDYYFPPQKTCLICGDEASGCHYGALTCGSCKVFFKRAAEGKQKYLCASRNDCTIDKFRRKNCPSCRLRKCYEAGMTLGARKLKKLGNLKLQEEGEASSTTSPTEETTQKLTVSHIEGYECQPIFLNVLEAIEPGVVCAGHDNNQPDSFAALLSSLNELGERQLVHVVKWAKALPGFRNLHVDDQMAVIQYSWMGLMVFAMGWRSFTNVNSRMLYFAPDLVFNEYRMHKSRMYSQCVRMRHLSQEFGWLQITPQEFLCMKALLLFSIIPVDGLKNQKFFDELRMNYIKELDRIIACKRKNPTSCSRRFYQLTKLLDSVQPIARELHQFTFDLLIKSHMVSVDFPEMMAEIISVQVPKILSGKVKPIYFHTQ
Procedure, shortened: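 Human breast carcinoma MDA-kb2 reporter cells (MMTV-luc, AR/GR elements) were treated for 16 h at 37C in 0% CO2 following a 5 h settling period. Signal was quantified by ONE-Glo luminescence.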

[17] = molecular target: Androgen receptor (Homo sapiens) (UniProt P10275); test: qHTS assay to identify small molecule antagonists of the androgen receptor (AR) signaling pathway using the MDA cell line (AID 743042; further: nearly all actives have a fitted effect of over 55% in size)
Procedure, shortened: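 MDA-kb2 breast carcinoma cells carrying MMTV-luciferase (AR/GR responsive) were co-treated with compounds and the agonist R1881 for 16 h at 37C. Inhibition read as ONE-Glo luminescence; CellTiter-Fluor fluorescence measured in parallel for cytotoxicity.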

[18] = molecular target: Glucocorticoid receptor (Homo sapiens) (UniProt P04150); test: qHTS assay to identify small molecule agonists of the glucocorticoid receptor (GR) signaling pathway (AID 720691; active means well fitted activation curve with a large enough effect in the signal ratio in the repeat runs, not every such curve was filed as active; the % refers to the signal ratio)
Procedure, shortened: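 Reporter read-out: fluorescence intensity following 2 h room-temperature LiveBLAzer B/G FRET substrate loading. Prior step: GR-bla HeLa cells held 4 h, then treated 18 h at 37 C.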
On the % scale 0 is the no-effect control and ±100 the full control effect.

CCCCCCCCBr
inactive: outcome [1] | outcome [2] | outcome [3] | outcome [4] | outcome [5] | outcome [6] | outcome [7] | outcome [8] | Potency [9] | Potency [10] | Potency [11] | Potency [12] | Potency [13] | Potency [14] | Potency [15]

NC(=O)OCCCc1ccccc1
active: Potency [11] 13.3 µM | Potency [12] 11.9 µM | Potency [13] 29.8 µM
inactive: outcome [1] | outcome [2] | outcome [3] | outcome [4] | outcome [5] | outcome [6] | outcome [7] | outcome [8] | Potency [9] | Potency [10] | Potency [14] | Potency [15]

NC(=O)CS(=O)C(c1ccccc1)c1ccccc1 (centres undefined)
inactive: outcome [1] | outcome [2] | outcome [3] | outcome [4] | outcome [5] | outcome [6] | outcome [7] | outcome [8] | Potency [9] | Potency [10] | Potency [11] | Potency [12] | Potency [13] | Potency [14] | Potency [15]

Nc1c(Cl)c(F)nc(OCC(=O)O)c1Cl
inactive: outcome [1] | outcome [2] | outcome [3] | outcome [4] | outcome [5] | outcome [6] | outcome [7] | outcome [8] | Potency [9] | Potency [10] | Potency [11] | Potency [13] | Potency [14] | outcome [16] | Potency [15] | Potency [17]

Brc1c(Br)c(Br)c(Br)c(Br)c1Br
inactive: fluorescence, % of fluorescein [1] -0.0363% [at 3.72 µM] | fluorescence, % of fluorescent control [2] 0.241% [at 3.72 µM] | activity change [3] 0.039% [at 3.72 µM] | fluorescence, % of fluorescent control [4] -0.398% [at 3.72 µM] | fluorescence, % of Rose Bengal [5] 0.0791% [at 3.72 µM] | fluorescence, % of fluorescent control [6] 0.0001% [at 3.72 µM] | fluorescence, % of fluorescein control [7] 0.0083% [at 3.72 µM] | fluorescence, % of fluorescent control [8] 0.182% [at 3.72 µM] | activity change, negative = inhibition [9] 4.46% [at 7.04 µM] | viability change, negative = cytotoxic [10] -0.032% [at 7.04 µM] | activity change, negative = cytotoxicity [11] -12.6% [at 8.52 µM] | activity, negative = cytotoxicity [12] 4.56% [at 8.53 µM] | activity change, negative = cytotoxicity [13] 8.63% [at 8.55 µM] | activity change, negative = cytotoxicity [14] -0.0996% [at 7.04 µM] | viability change, negative = cytotoxic [15] 1.47% [at 8.47 µM]

c1ccc2c(c1)CCNC2
inactive: outcome [1] | outcome [2] | outcome [3] | outcome [4] | outcome [5] | outcome [6] | outcome [7] | outcome [8] | Potency [10] | Potency [11] | Potency [12] | Potency [13] | Potency [14] | Potency [15]

N#CN
inactive: outcome [1] | outcome [2] | outcome [3] | outcome [4] | outcome [5] | outcome [6] | outcome [7] | outcome [8] | Potency [9] | Potency [10] | Potency [11] | Potency [12] | Potency [13] | Potency [15]

COc1ccc(C=O)cc1O
inactive: outcome [1] | outcome [2] | outcome [3] | outcome [4] | outcome [5] | outcome [6] | outcome [7] | outcome [8] | Potency [9] | Potency [10] | Potency [11] | Potency [12] | Potency [13] | Potency [14] | outcome [16] | Potency [15] | Potency [17]

COc1cc(CC(C)N)cc(OC)c1OC (centres undefined)
inactive: outcome [1] | outcome [2] | outcome [3] | outcome [4] | outcome [5] | outcome [6] | outcome [7] | outcome [8] | Potency [10] | Potency [11] | Potency [12] | Potency [13] | Potency [14]

CCN(CCO)CCn1c(Cc2ccccc2)nc2c1c(=O)n(C)c(=O)n2C
inactive: outcome [1] | outcome [2] | outcome [3] | outcome [4] | outcome [5] | outcome [6] | outcome [7] | outcome [8] | Potency [9] | Potency [10] | Potency [11] | Potency [12] | Potency [13] | Potency [15]

C=CCN1CC[C@]23CCCC[C@H]2[C@H]1Cc1ccc(O)cc13
inactive: outcome [1] | outcome [2] | outcome [3] | outcome [4] | outcome [5] | outcome [6] | outcome [7] | outcome [8] | Potency [18] | Potency [13]
active: Potency [11] 21.1 µM

C=CC(=O)OCCN(C)C
inactive: outcome [1] | outcome [2] | outcome [3] | outcome [4] | outcome [5] | outcome [6] | outcome [7] | outcome [8] | Potency [9] | Potency [10] | Potency [11] | Potency [12] | Potency [13] | Potency [15]

NCCOS(=O)(=O)O
inactive: outcome [1] | outcome [2] | outcome [3] | outcome [4] | outcome [5] | outcome [6] | outcome [7] | outcome [8] | Potency [18] | Potency [11] | Potency [12] | Potency [13] | Potency [14] | Potency [15]

CCOC(=O)Nc1cccc(OC(=O)Nc2ccccc2)c1
inactive: outcome [1] | outcome [2] | outcome [3] | outcome [4] | outcome [5] | outcome [6] | outcome [7] | outcome [8] | Potency [9] | Potency [10] | Potency [11] | Potency [13] | Potency [14] | Potency [15]

C#CC(C)(C)O
inactive: outcome [1] | outcome [2] | outcome [3] | outcome [4] | outcome [5] | outcome [6] | outcome [7] | outcome [8] | Potency [10] | Potency [11] | Potency [12] | Potency [13] | Potency [15]
